# Assay results reported in the supplement of paper PMC4466140.
# Tests used:
# Experiment in all cases: SPOT peptide array binding signal intensity (averaged, normalized) (arbitrary units (background-subtracted, floor 0; scale differs between SH3 domains)); higher = stronger binding of the SH3 domain to the peptide
# CaNbp2 = target: CaNbp2
# Procedure, shortened: (§1)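 GST-SH3 fusions from four yeast species, purified on glutathione Sepharose, were incubated at 10 μg/ml overnight at 4°C on membranes of synthetic 15-mer peptides in which cysteines were replaced with serines. Binding signal is the normalized, background-subtracted spot intensity averaged over replicates, in domain-specific arbitrary units.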
# CaRvs167 = target: CaRvs167
# Procedure, shortened: as §1
# CaRvs167-3 = target: CaRvs167-3
# Procedure, shortened: as §1
# CaSho1 = target: CaSho1
# Procedure, shortened: as §1
# CaSla1-D1-D2 = target: CaSla1-D1-D2
# Procedure, shortened: as §1
# CaSla1-D3 = target: CaSla1-D3
# Procedure, shortened: as §1
# ScAbp1 = target: ScAbp1
# Procedure, shortened: as §1
# ScBbc1 = target: ScBbc1
# Procedure, shortened: as §1
# ScBem1-D1 = target: ScBem1-D1
# Procedure, shortened: as §1
# ScBzz1-D1 = target: ScBzz1-D1
# Procedure, shortened: as §1
# ScBzz1-D2 = target: ScBzz1-D2
# Procedure, shortened: as §1
# ScCyk3 = target: ScCyk3
# Procedure, shortened: as §1
# ScFus1 = target: ScFus1
# Procedure, shortened: as §1
# ScHof1 = target: ScHof1
# Procedure, shortened: as §1
# ScHse1 = target: ScHse1
# Procedure, shortened: as §1
# ScLsb1 = target: ScLsb1
# Procedure, shortened: as §1
# ScLsb2 = target: ScLsb2
# Procedure, shortened: as §1
# ScLsb3 = target: ScLsb3
# Procedure, shortened: as §1
# ScLsb4 = target: ScLsb4
# Procedure, shortened: as §1
# ScMyo3 = target: ScMyo3
# Procedure, shortened: as §1
# ScMyo5 = target: ScMyo5
# Procedure, shortened: as §1
# ScNbp2 = target: ScNbp2
# Procedure, shortened: as §1
# ScPex13 = target: ScPex13
# Procedure, shortened: as §1
# ScRvs167 = target: ScRvs167
# Procedure, shortened: as §1
# ScSho1 = target: ScSho1
# Procedure, shortened: as §1
# ScSla1-D1-D2 = target: ScSla1-D1-D2
# Procedure, shortened: as §1
# ScSla1-D3 = target: ScSla1-D3
# Procedure, shortened: as §1
# SpAbp1-D1 = target: SpAbp1-D1
# Procedure, shortened: as §1
# SpBbc1 = target: SpBbc1
# Procedure, shortened: as §1
# SpBzz1-D1 = target: SpBzz1-D1
# Procedure, shortened: as §1
# SpBzz1-D2 = target: SpBzz1-D2
# Procedure, shortened: as §1
# SpCyk3 = target: SpCyk3
# Procedure, shortened: as §1
# SpHof1 = target: SpHof1
# Procedure, shortened: as §1
# SpHof1-2 = target: SpHof1-2
# Procedure, shortened: as §1
# SpHof1-3 = target: SpHof1-3
# Procedure, shortened: as §1
# SpHse1 = target: SpHse1
# Procedure, shortened: as §1
# SpLsb1 = target: SpLsb1
# Procedure, shortened: as §1
# SpLsb4 = target: SpLsb4
# Procedure, shortened: as §1
# SpMyo1 = target: SpMyo1
# Procedure, shortened: as §1
# SpNbp2 = target: SpNbp2
# Procedure, shortened: as §1
# SpPex13 = target: SpPex13
# Procedure, shortened: as §1
# SpRvs167 = target: SpRvs167
# Procedure, shortened: as §1
# SpSla1-D1-D2 = target: SpSla1-D1-D2
# Procedure, shortened: as §1
# SpSla1-D3 = target: SpSla1-D3
# Procedure, shortened: as §1
# AgAbp1 = target: AgAbp1
# Procedure, shortened: as §1
# AgBbc1 = target: AgBbc1
# Procedure, shortened: as §1
# AgBem1-D1 = target: AgBem1-D1
# Procedure, shortened: as §1
# AgBzz1-D1 = target: AgBzz1-D1
# Procedure, shortened: as §1
# AgBzz1-D2 = target: AgBzz1-D2
# Procedure, shortened: as §1
# AgCyk3 = target: AgCyk3
# Procedure, shortened: as §1
# AgFus1 = target: AgFus1
# Procedure, shortened: as §1
# AgHof1 = target: AgHof1
# Procedure, shortened: as §1
# AgHse1 = target: AgHse1
# Procedure, shortened: as §1
# AgLsb1 = target: AgLsb1
# Procedure, shortened: as §1
# AgLsb4 = target: AgLsb4
# Procedure, shortened: as §1
# AgMyo5 = target: AgMyo5
# Procedure, shortened: as §1
# AgNbp2 = target: AgNbp2
# Procedure, shortened: as §1
# AgRvs167 = target: AgRvs167
# Procedure, shortened: as §1
# AgSho1 = target: AgSho1
# Procedure, shortened: as §1
# AgSla1-D1-D2 = target: AgSla1-D1-D2
# Procedure, shortened: as §1
# AgSla1-D3 = target: AgSla1-D3
# Procedure, shortened: as §1
# CaAbp1-D1 = target: CaAbp1-D1
# Procedure, shortened: as §1
# CaAbp1-D2 = target: CaAbp1-D2
# Procedure, shortened: as §1
# CaBbc1 = target: CaBbc1
# Procedure, shortened: as §1
# CaBem1-D1 = target: CaBem1-D1
# Procedure, shortened: as §1
# CaBzz1-D1 = target: CaBzz1-D1
# Procedure, shortened: as §1
# CaBzz1-D2 = target: CaBzz1-D2
# Procedure, shortened: as §1
# CaCyk3 = target: CaCyk3
# Procedure, shortened: as §1
# CaFus1 = target: CaFus1
# Procedure, shortened: as §1
# CaHof1 = target: CaHof1
# Procedure, shortened: as §1
# CaHse1 = target: CaHse1
# Procedure, shortened: as §1
# CaLsb1 = target: CaLsb1
# Procedure, shortened: as §1
# CaLsb4 = target: CaLsb4
# Procedure, shortened: as §1
# CaMyo5 = target: CaMyo5
# Procedure, shortened: as §1
binder,measurement,setting,value
GRLRPKRIAPWHLIQ,SPOT peptide array binding signal intensity,CaNbp2,1940
same,SPOT peptide array binding signal intensity,CaRvs167,9.17
same,SPOT peptide array binding signal intensity,CaRvs167-3,49.2
same,SPOT peptide array binding signal intensity,CaSho1,174
same,SPOT peptide array binding signal intensity,CaSla1-D1-D2,143
same,SPOT peptide array binding signal intensity,CaSla1-D3,1
same,SPOT peptide array binding signal intensity,ScAbp1,13
same,SPOT peptide array binding signal intensity,ScBbc1,24.5
same,SPOT peptide array binding signal intensity,ScBem1-D1,8.5
same,SPOT peptide array binding signal intensity,ScBzz1-D1,0.5
same,SPOT peptide array binding signal intensity,ScBzz1-D2,3
same,SPOT peptide array binding signal intensity,ScCyk3,242
same,SPOT peptide array binding signal intensity,ScFus1,106
same,SPOT peptide array binding signal intensity,ScHof1,0.25
same,SPOT peptide array binding signal intensity,ScHse1,1020
same,SPOT peptide array binding signal intensity,ScLsb1,2.5
same,SPOT peptide array binding signal intensity,ScLsb2,2
same,SPOT peptide array binding signal intensity,ScLsb3,131
same,SPOT peptide array binding signal intensity,ScLsb4,2
same,SPOT peptide array binding signal intensity,ScMyo3,1
same,SPOT peptide array binding signal intensity,ScMyo5,1.5
same,SPOT peptide array binding signal intensity,ScNbp2,1940
same,SPOT peptide array binding signal intensity,ScPex13,10
same,SPOT peptide array binding signal intensity,ScRvs167,27.7
same,SPOT peptide array binding signal intensity,ScSho1,195
same,SPOT peptide array binding signal intensity,ScSla1-D1-D2,134
same,SPOT peptide array binding signal intensity,ScSla1-D3,5
same,SPOT peptide array binding signal intensity,SpAbp1-D1,226
same,SPOT peptide array binding signal intensity,SpBbc1,1
same,SPOT peptide array binding signal intensity,SpBzz1-D1,228
same,SPOT peptide array binding signal intensity,SpBzz1-D2,1.5
same,SPOT peptide array binding signal intensity,SpCyk3,7
same,SPOT peptide array binding signal intensity,SpHof1,70
same,SPOT peptide array binding signal intensity,SpHof1-2,1.5
same,SPOT peptide array binding signal intensity,SpHof1-3,299
same,SPOT peptide array binding signal intensity,SpHse1,309
same,SPOT peptide array binding signal intensity,SpLsb1,5.5
same,SPOT peptide array binding signal intensity,SpLsb4,95.5
same,SPOT peptide array binding signal intensity,SpMyo1,2.5
same,SPOT peptide array binding signal intensity,SpNbp2,110
same,SPOT peptide array binding signal intensity,SpPex13,4
same,SPOT peptide array binding signal intensity,SpRvs167,9
same,SPOT peptide array binding signal intensity,SpSla1-D1-D2,≤ 0
same,SPOT peptide array binding signal intensity,SpSla1-D3,≤ 0
SLSRRRFSLPSMPNV,SPOT peptide array binding signal intensity,AgAbp1,83.5
same,SPOT peptide array binding signal intensity,AgBbc1,114
same,SPOT peptide array binding signal intensity,AgBem1-D1,418
same,SPOT peptide array binding signal intensity,AgBzz1-D1,44.5
same,SPOT peptide array binding signal intensity,AgBzz1-D2,72.5
same,SPOT peptide array binding signal intensity,AgCyk3,6.5
same,SPOT peptide array binding signal intensity,AgFus1,404
same,SPOT peptide array binding signal intensity,AgHof1,158
same,SPOT peptide array binding signal intensity,AgHse1,1010
same,SPOT peptide array binding signal intensity,AgLsb1,1240
same,SPOT peptide array binding signal intensity,AgLsb4,41.5
same,SPOT peptide array binding signal intensity,AgMyo5,3
same,SPOT peptide array binding signal intensity,AgNbp2,97.5
same,SPOT peptide array binding signal intensity,AgRvs167,5
same,SPOT peptide array binding signal intensity,AgSho1,28
same,SPOT peptide array binding signal intensity,AgSla1-D1-D2,60
same,SPOT peptide array binding signal intensity,AgSla1-D3,6
same,SPOT peptide array binding signal intensity,CaAbp1-D1,872
same,SPOT peptide array binding signal intensity,CaAbp1-D2,370
same,SPOT peptide array binding signal intensity,CaBbc1,471
same,SPOT peptide array binding signal intensity,CaBem1-D1,112
same,SPOT peptide array binding signal intensity,CaBzz1-D1,183
same,SPOT peptide array binding signal intensity,CaBzz1-D2,189
same,SPOT peptide array binding signal intensity,CaCyk3,87.5
same,SPOT peptide array binding signal intensity,CaFus1,1080
same,SPOT peptide array binding signal intensity,CaHof1,0.5
same,SPOT peptide array binding signal intensity,CaHse1,62.8
same,SPOT peptide array binding signal intensity,CaLsb1,13
same,SPOT peptide array binding signal intensity,CaLsb4,52.5
same,SPOT peptide array binding signal intensity,CaMyo5,14.5
same,SPOT peptide array binding signal intensity,CaNbp2,282
same,SPOT peptide array binding signal intensity,CaRvs167,27
same,SPOT peptide array binding signal intensity,CaRvs167-3,152
same,SPOT peptide array binding signal intensity,CaSho1,477
same,SPOT peptide array binding signal intensity,CaSla1-D1-D2,471
same,SPOT peptide array binding signal intensity,CaSla1-D3,133
same,SPOT peptide array binding signal intensity,ScAbp1,94
same,SPOT peptide array binding signal intensity,ScBbc1,26.5
same,SPOT peptide array binding signal intensity,ScBem1-D1,28
same,SPOT peptide array binding signal intensity,ScBzz1-D1,54
same,SPOT peptide array binding signal intensity,ScBzz1-D2,29.5
same,SPOT peptide array binding signal intensity,ScCyk3,192
same,SPOT peptide array binding signal intensity,ScFus1,256
same,SPOT peptide array binding signal intensity,ScHof1,3
same,SPOT peptide array binding signal intensity,ScHse1,1590
same,SPOT peptide array binding signal intensity,ScLsb1,348
same,SPOT peptide array binding signal intensity,ScLsb2,42
same,SPOT peptide array binding signal intensity,ScLsb3,181
same,SPOT peptide array binding signal intensity,ScLsb4,9.5
same,SPOT peptide array binding signal intensity,ScMyo3,9.5
same,SPOT peptide array binding signal intensity,ScMyo5,9.25
same,SPOT peptide array binding signal intensity,ScNbp2,350
same,SPOT peptide array binding signal intensity,ScPex13,38
same,SPOT peptide array binding signal intensity,ScRvs167,37.3
same,SPOT peptide array binding signal intensity,ScSho1,743
same,SPOT peptide array binding signal intensity,ScSla1-D1-D2,636
same,SPOT peptide array binding signal intensity,ScSla1-D3,97.8
same,SPOT peptide array binding signal intensity,SpAbp1-D1,416
same,SPOT peptide array binding signal intensity,SpBbc1,8
same,SPOT peptide array binding signal intensity,SpBzz1-D1,311
same,SPOT peptide array binding signal intensity,SpBzz1-D2,1.75
same,SPOT peptide array binding signal intensity,SpCyk3,18
same,SPOT peptide array binding signal intensity,SpHof1,248
same,SPOT peptide array binding signal intensity,SpHof1-2,58.5
same,SPOT peptide array binding signal intensity,SpHof1-3,440
same,SPOT peptide array binding signal intensity,SpHse1,662
same,SPOT peptide array binding signal intensity,SpLsb1,270
same,SPOT peptide array binding signal intensity,SpLsb4,106
same,SPOT peptide array binding signal intensity,SpMyo1,15.5
same,SPOT peptide array binding signal intensity,SpNbp2,235
same,SPOT peptide array binding signal intensity,SpPex13,49
same,SPOT peptide array binding signal intensity,SpRvs167,14
same,SPOT peptide array binding signal intensity,SpSla1-D1-D2,5
same,SPOT peptide array binding signal intensity,SpSla1-D3,19
